In paper doi:10.1101/2024.03.05.583629:

Molecular target: pT7_6His-AlfaTag-HOXD13 (human, UniProt P35453 263-343)
Assay: PADIT-seq
Conditions: dsDNA, one strand shown

pT7_6His-AlfaTag-HOXD13, sequence (P35453 263-343): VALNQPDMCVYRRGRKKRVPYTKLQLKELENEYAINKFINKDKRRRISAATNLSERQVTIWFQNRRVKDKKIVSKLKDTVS

Going from “CTCGAGGATATCAAGATCTGGCCTCGGCATTTTAAGCGGAACCTCTAGCTAGCCGACTCACTATAGGGATAATCGCCCTGAGCAAAGACC” to “CTCGAGGATATCAAGATCTGGCCTCGGCTCTTTAAAAGGAACCTCTAGCTAGCCGACTCACTATAGGGATAATCGCCCTGAGCAAAGACC”, the binding signal rises from 0.548 ± 0.1 log2FC to 2.42 ± 0.0868 log2FC.

First: CTCGAGGATATCAAGATCTGGCCTCGGCAACGTAAAAGGAACCTCTAGCTAGCCGACTCACTATAGGGATAATCGCCCTGAGCAAAGACC
Second: CTCGAGGATATCAAGATCTGGCCTCGGCGAGTTAAAAGGAACCTCTAGCTAGCCGACTCACTATAGGGATAATCGCCCTGAGCAAAGACC
The binding signal of the first is lower: 0.751 ± 0.0928 log2FC for the first, 0.985 ± 0.0828 log2FC for the second.

Compared with “CTCGAGGATATCAAGATCTGGCCTCGGCTAGATAAAAGGAACCTCTAGCTAGCCGACTCACTATAGGGATAATCGCCCTGAGCAAAGACC”, “CTCGAGGATATCAAGATCTGGCCTCGGCAGCATAAAAGGAACCTCTAGCTAGCCGACTCACTATAGGGATAATCGCCCTGAGCAAAGACC” is higher in binding signal: 0.188 ± 0.107 log2FC for the first, 0.863 ± 0.103 log2FC for the second.

Compared with “CTCGAGGATATCAAGATCTGGCCTCGGCTGTATAAAAGGAACCTCTAGCTAGCCGACTCACTATAGGGATAATCGCCCTGAGCAAAGACC”, “CTCGAGGATATCAAGATCTGGCCTCGGCATTTTACACGGAACCTCTAGCTAGCCGACTCACTATAGGGATAATCGCCCTGAGCAAAGACC” is higher in binding signal: 2.01 ± 0.0809 log2FC for the first, 2.19 ± 0.0742 log2FC for the second.

First: CTCGAGGATATCAAGATCTGGCCTCGGCTTGCTAAAAGGAACCTCTAGCTAGCCGACTCACTATAGGGATAATCGCCCTGAGCAAAGACC
Second: CTCGAGGATATCAAGATCTGGCCTCGGCATTTTAATTGGAACCTCTAGCTAGCCGACTCACTATAGGGATAATCGCCCTGAGCAAAGACC
The binding signal of the first is lower: -0.271 ± 0.11 log2FC for the first, 2.74 ± 0.0827 log2FC for the second.

Compared with “CTCGAGGATATCAAGATCTGGCCTCGGCGCGCATGCGGGAACCTCTAGCTAGCCGACTCACTATAGGGATAATCGCCCTGAGCAAAGACC”, “CTCGAGGATATCAAGATCTGGCCTCGGCCTTTTACGTGGAACCTCTAGCTAGCCGACTCACTATAGGGATAATCGCCCTGAGCAAAGACC” is higher in binding signal: -0.957 ± 0.123 log2FC for the first, 2.16 ± 0.0717 log2FC for the second.

Going from “CTCGAGGATATCAAGATCTGGCCTCGGCTTTTTAAACGGAACCTCTAGCTAGCCGACTCACTATAGGGATAATCGCCCTGAGCAAAGACC” to “CTCGAGGATATCAAGATCTGGCCTCGGCGTTTTACAGGGAACCTCTAGCTAGCCGACTCACTATAGGGATAATCGCCCTGAGCAAAGACC”, the binding signal rises from 1.28 ± 0.101 log2FC to 2.89 ± 0.0835 log2FC.

Going from “CTCGAGGATATCAAGATCTGGCCTCGGCGTTTTAGTTGGAACCTCTAGCTAGCCGACTCACTATAGGGATAATCGCCCTGAGCAAAGACC” to “CTCGAGGATATCAAGATCTGGCCTCGGCATTTTAGGAGGAACCTCTAGCTAGCCGACTCACTATAGGGATAATCGCCCTGAGCAAAGACC”, the binding signal rises from 0.145 ± 0.11 log2FC to 1.62 ± 0.0831 log2FC.

Compared with “CTCGAGGATATCAAGATCTGGCCTCGGCCTTTTACCTGGAACCTCTAGCTAGCCGACTCACTATAGGGATAATCGCCCTGAGCAAAGACC”, “CTCGAGGATATCAAGATCTGGCCTCGGCCCGCCACGCGGAACCTCTAGCTAGCCGACTCACTATAGGGATAATCGCCCTGAGCAAAGACC” is lower in binding signal: -0.0573 ± 0.0997 log2FC for the first, -1.05 ± 0.125 log2FC for the second.

Going from “CTCGAGGATATCAAGATCTGGCCTCGGCTTTTTAAGAGGAACCTCTAGCTAGCCGACTCACTATAGGGATAATCGCCCTGAGCAAAGACC” to “CTCGAGGATATCAAGATCTGGCCTCGGCTCCCTAAAAGGAACCTCTAGCTAGCCGACTCACTATAGGGATAATCGCCCTGAGCAAAGACC”, the binding signal falls from 2.84 ± 0.0822 log2FC to -0.0391 ± 0.141 log2FC.

First: CTCGAGGATATCAAGATCTGGCCTCGGCGTTTTAGGAGGAACCTCTAGCTAGCCGACTCACTATAGGGATAATCGCCCTGAGCAAAGACC
Second: CTCGAGGATATCAAGATCTGGCCTCGGCGTGATAAAAGGAACCTCTAGCTAGCCGACTCACTATAGGGATAATCGCCCTGAGCAAAGACC
The binding signal of the first is lower: 1.64 ± 0.105 log2FC for the first, 1.99 ± 0.0801 log2FC for the second.

Going from “CTCGAGGATATCAAGATCTGGCCTCGGCCAGCTAAAAGGAACCTCTAGCTAGCCGACTCACTATAGGGATAATCGCCCTGAGCAAAGACC” to “CTCGAGGATATCAAGATCTGGCCTCGGCTTGGTAAAAGGAACCTCTAGCTAGCCGACTCACTATAGGGATAATCGCCCTGAGCAAAGACC”, the binding signal rises from -0.419 ± 0.146 log2FC to 0.112 ± 0.0883 log2FC.

Compared with “CTCGAGGATATCAAGATCTGGCCTCGGCCGGATAAAAGGAACCTCTAGCTAGCCGACTCACTATAGGGATAATCGCCCTGAGCAAAGACC”, “CTCGAGGATATCAAGATCTGGCCTCGGCCGTTTAAAAGGAACCTCTAGCTAGCCGACTCACTATAGGGATAATCGCCCTGAGCAAAGACC” is higher in binding signal: 0.58 ± 0.0859 log2FC for the first, 1.9 ± 0.069 log2FC for the second.

First: CTCGAGGATATCAAGATCTGGCCTCGGCATTTTACGAGGAACCTCTAGCTAGCCGACTCACTATAGGGATAATCGCCCTGAGCAAAGACC
Second: CTCGAGGATATCAAGATCTGGCCTCGGCTTTTTACTGGGAACCTCTAGCTAGCCGACTCACTATAGGGATAATCGCCCTGAGCAAAGACC
The binding signal of the first is higher: 3.41 ± 0.0937 log2FC for the first, 2.73 ± 0.0875 log2FC for the second.

First: CTCGAGGATATCAAGATCTGGCCTCGGCGTTTTAAGGGGAACCTCTAGCTAGCCGACTCACTATAGGGATAATCGCCCTGAGCAAAGACC
Second: CTCGAGGATATCAAGATCTGGCCTCGGCTAATTAAAAGGAACCTCTAGCTAGCCGACTCACTATAGGGATAATCGCCCTGAGCAAAGACC
The binding signal of the first is lower: 1.67 ± 0.0925 log2FC for the first, 2.92 ± 0.0818 log2FC for the second.

Going from “CTCGAGGATATCAAGATCTGGCCTCGGCCGCCCAATTGGAACCTCTAGCTAGCCGACTCACTATAGGGATAATCGCCCTGAGCAAAGACC” to “CTCGAGGATATCAAGATCTGGCCTCGGCTTTTTATTGGGAACCTCTAGCTAGCCGACTCACTATAGGGATAATCGCCCTGAGCAAAGACC”, the binding signal rises from -0.555 ± 0.114 log2FC to 3.26 ± 0.0862 log2FC.

Compared with “CTCGAGGATATCAAGATCTGGCCTCGGCTCGTTAAAAGGAACCTCTAGCTAGCCGACTCACTATAGGGATAATCGCCCTGAGCAAAGACC”, “CTCGAGGATATCAAGATCTGGCCTCGGCTACCTAAAAGGAACCTCTAGCTAGCCGACTCACTATAGGGATAATCGCCCTGAGCAAAGACC” is lower in binding signal: 3.05 ± 0.0768 log2FC for the first, -0.459 ± 0.127 log2FC for the second.

Going from “CTCGAGGATATCAAGATCTGGCCTCGGCATTTTATAGGGAACCTCTAGCTAGCCGACTCACTATAGGGATAATCGCCCTGAGCAAAGACC” to “CTCGAGGATATCAAGATCTGGCCTCGGCCTGATAAAAGGAACCTCTAGCTAGCCGACTCACTATAGGGATAATCGCCCTGAGCAAAGACC”, the binding signal falls from 3.25 ± 0.0782 log2FC to 1.73 ± 0.0914 log2FC.

“CTCGAGGATATCAAGATCTGGCCTCGGCTTCTTAAAAGGAACCTCTAGCTAGCCGACTCACTATAGGGATAATCGCCCTGAGCAAAGACC” and “CTCGAGGATATCAAGATCTGGCCTCGGCGCACTAAAAGGAACCTCTAGCTAGCCGACTCACTATAGGGATAATCGCCCTGAGCAAAGACC” are within error of each other in binding signal: 0.549 ± 0.0953 log2FC for the first, 0.431 ± 0.0748 log2FC for the second.

Sequence “CTCGAGGATATCAAGATCTGGCCTCGGCTTTTTAAGTGGAACCTCTAGCTAGCCGACTCACTATAGGGATAATCGCCCTGAGCAAAGACC” has a binding signal of 1.17 ± 0.094 log2FC.
